Whole data set: some 4,000 sequences, median “arbitrary fluorescence units” near 830, cut for the highest 2% near 6,500. Only a selection was taken, and the highest values are over-represented in it overall.
Target: RUNX1 (UniProt Q01196)
Test: RUNX1 binding intensity (PBM fluorescence), RUNX1 alone (arbitrary fluorescence units); higher = stronger binding
Conditions: RUNX1 concentration 2 nM; ETS1 concentration 0 nM
Description: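 gcPBM on 36-bp genomic-derived probes (partner site mutated) containing one RUNX1 site and no ETS1 site. Recombinant human RUNX1 (2 nM) was incubated alone or with ETS1 (25 nM) and detected by anti-RUNX1 antibody fluorescence. Values are medians over 4 replicate spots (not normalised). The probes sit in constant array flanks that are not printed.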

Chain of RUNX1 (Q01196 whole entry): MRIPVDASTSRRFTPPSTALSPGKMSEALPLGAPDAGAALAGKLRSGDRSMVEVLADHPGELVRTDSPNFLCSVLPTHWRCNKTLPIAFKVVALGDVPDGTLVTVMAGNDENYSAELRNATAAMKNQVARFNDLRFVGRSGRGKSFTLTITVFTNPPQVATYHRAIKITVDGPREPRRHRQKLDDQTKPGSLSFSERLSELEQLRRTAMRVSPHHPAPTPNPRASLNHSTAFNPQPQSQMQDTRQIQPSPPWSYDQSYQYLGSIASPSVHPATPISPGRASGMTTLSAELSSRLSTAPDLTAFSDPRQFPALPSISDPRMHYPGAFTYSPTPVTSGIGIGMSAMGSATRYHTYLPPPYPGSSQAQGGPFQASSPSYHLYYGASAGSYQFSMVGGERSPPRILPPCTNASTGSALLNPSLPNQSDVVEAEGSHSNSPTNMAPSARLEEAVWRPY

Sequence | RUNX1 binding intensity
TCCACAGCCGGTTTCGGCCGGTTCCCACAAGCCCCT | 909
TCCAAGGCGCAAAAAACCCGCCCTAAACCGCACCCC | 1630
CCGCTGCGGCTGCGCGCTACGTCACTACGTTCGGCG | 768
GCTCTGGCCGAAGATGTCCCTGCGGTGCAGCTGCCG | 796
CTGGCCGTGGCGTACGGGAGCTGTGGGGCCGTCCCC | 728
AGGCTTTCTGTTTTATCTCGTGTGTGTGGTGCACCA | 886
GCAGAAACAGAAAGAGACAGGGCTGACCGCAGCAGG | 1360
CTCTGGCAGGGAGCTCTGAGGGCTAAACCACAAAAA | 1560
CCTTAGCACAGACCACCATCTACGGGAATTCCTAAG | 912
CAGGGGGCCCCACATGCCGCTCTTGCTGCCCAGGTC | 798
AGGGTTTGTGGGACCTGGTGACTCACGGGATCTGGG | 703
AGCGCCTTACCCGCGGCACACCCATTTGCTGACCCC | 1120
CCGCTTACGGCCTTCGCCCGGCTTACCCGCGTCGCA | 1030
CTTGCCACACTGCCTCTTGTTTTGAACCACTATATT | 2040
TACGACTTCAAGGCGGTCAACATCCAGGGCAAACTG | 730
GGGGGGGTGCGGTCCTGGTCGGGAGGAGGTGGAGAG | 869
CACCCGAACTGAAACACCTGCGGCTGAGGGGAGGGG | 1030
CAGAACGGTCCCTGGAACACTGCGGTTCCCGCCTGG | 874
AAAACCACATTGCCTGTGCTGCAGGCTGGAAAGCTG | 879
TGTCTGAGGTTTCTCTGTGAACATGAAGCTGAGAAC | 790
CAGTCAGACGGGAGCCCGGCTTCTGTGGTGCCTGCC | 696
GAGCGCGGCACTCGCCACGGTAAGGATTACCACAGG | 742

Sequence | RUNX1 binding intensity
GCACACAGTGCGGTTGGCTTCCAGCTTCATGTTGGC | 1470
CCGGGGTAAACCACGACACGACTCCCTGCCGTGTGG | 886
AACTAGTTCGTTCCTTATGCGGCCCAGGGCTCCACC | 893
GACAAGCCATGTGGTTGCTGGCAGGCAATCTCAGTC | 1430
CCTCTCTGTGGTTCTGCCTGGAATACGCAAGGCAGG | 1050
CTGTGGGTTCGGCAGTAAACTCTGACCTCCTATTTA | 892
AAGTTCGCAACCGCCAAGAGGGGAGACGGGCTGCGC | 764
GACTCGCTCTGCGGCCCCACGCAGGGAGCCTCCTTG | 905
ACACCTCAGCAAGTGGCAGAGACCACAACAAGTCAG | 952
TGGGGTGTCCGAGCCGCCCCCGAACCGCGCACCCGA | 796
ACCCCAAGCCCACAAACCCACCTGAAGGAACCAACT | 1200
GGGCTTACGGCTGAACCCATGGCTGCGGGCTGTGCT | 704
CGACTGGAACCACTCTGAGGCGCTGCCGCAGACACC | 1040
GACATGTGGCTATTTTGGGCAATTGCCTGAGGAGGC | 720
CTGTGCGGTCATGTGACGGAGGCCTGAAGGCAGGTC | 1410
CATTGTGGGCGCTGTAGTCCAGCTGGAACCTGTTTG | 760
AGGCTGTTGTGGGTTGCGCCGCTTCGGAGGTGGGAG | 846
CAGTCGCCAGAAACCACAGCACTTCGGCCTGCTTCA | 1480
GGGGACGAAGCGGTCTCGGTTCAGCCCGGCTGGGAG | 692
GGCGGGAGAGGAGGCCGGGCGGCCGCAGCTGCCTGT | 669
TAAGGCTGTGTGGCTTCCAGATCAAAAACCGCAAAA | 8380
TTAACTCCACAGAAGAATAAACCACCACCGCTCACC | 1060

Sequence | RUNX1 binding intensity
GCTGAGTGCGGGTGGCCTGGGCCGAAGGCTCAGCGG | 724
GCCGCGGTGCCTGCCGGGACAGCGAGTTCAGCCGGG | 738
CTCATAACCGCTAACTCAACCTCTAACATTTGCTGT | 3220
CAGGCTGCTGTGGCTACTGCAGCACTGCCTCCCGCT | 741
ACCTCCACCACAAAGAACAAAAAACGAAGGATAAAA | 1520
CCAGCCGTAAGCCCCGCCCCCTAGAGGCACCGCGGA | 882
TATTCAGCAGCAAAGGAGAGAGTCTGTGGTATCTGC | 708
CACTCCCCTCCCGCGGTCACACTTCAGGCGGCCACC | 1460
CGAGCCGCCTTGCTCCCCGGCCCACAGCCCAGCACT | 889
GCTTTGCAGTGTCCTCTATGGAACACCACACACAGT | 809
GTATGGGAGGTGATCTGGCTGCAAACCGCAAGAGAG | 8250
GCCCCTGATAGCGTCCTCACCATCCCCACAGCGCCT | 1100
CTGCCATGAAGGGTTCTGGTTTGAGGTCTCCTCTTA | 741
GACGTAAGCCGAGAGGCTCCCGTAAGCGGTCTTGAG | 733
CTTGTGGCTCCTTTCCACCCGCCCCGTAAGCCGGCC | 930
GGGCTTGACCGCCATGTTTGAAGCGGGCGCAAAAAA | 758
TCGCTTACGGTGTCGGTTACAGACTGTGGTTGCCAT | 812
ACGCCCGCTGACCACACTGGCGACGTCCCTCTCTGT | 1400
GGCTTACGGCGGGGTACCCTCCTCTGTGGGCGGGGC | 715
GGCACGAAAGAGCTGATGCATTTCAACCGCAGCCTG | 1160
GGGGCAGTGGTCACAGGAGGATCTTGCTGGAGTCAT | 697
CCACACGGCAGGGAGTCGTGTCGTGGTTTACCCCGG | 752

Sequence | RUNX1 binding intensity
GGAGGCTGTGGTGAGGAAAGAGGAGGTGACACTCCT | 883
CTTGTTCTATCTCCTGTTTGTGGTGAGTGACTGTCT | 1370
CCCCTCAATTCCCTCAACCCTTCCCACAAACTGGGA | 1730
TCCCTCCTTGCGCTCTGGTTTTGTGGTTGCTTGCTG | 1120
GACCACCTCCTTTCTGTGTTTTGTGGTTTCACAACT | 2680
AGGCTCATTGCCTGTTTTCATGTGGTTTAGAGAAAA | 1030
TGCGCCGGGAGTGCATGAGCTGCCGATGTGGTGCTT | 697
GGCATCCCCTTGCGGCCATCACTTTCTATGCCCTCA | 1250
GGCTGGAAAGGGTCTTGAGAGGAGGTGGTTGCCTTA | 705
GACCTTCACCCACAAGAACCACCTCCTCTCAGTAAA | 1950
CTTGTAGTCAGGTGGTTGGGCAGGGTGTTTCTCATG | 807
GGGATCCTTCAGCTCCGGGTTAACCCCGACCGCGCC | 697
TGGCCCCGGGGCCCCACAACGGCTTCATGTGTCCCG | 693
TGGGACCGCTAATCGGAGAGGGTGCGCAAACGCTGG | 658
CCGAGAAGTGGAACCGCCAGGCGGAGGGGGCGGAGT | 767
ACCCACTTGCTGTTAGAGCATCTTTGCAACCACAGG | 729
CCTAGAACCGTAAGAGAAAGGGGCTGCGGTGCAGCA | 745
TGATCAGGCAGGAGAAGCGCAGAGGTGGACCCGCAA | 751
CTCGGGATTTGTGGTCCACCCGGCTGAACTCGCGGC | 788

Source: the supplement of paper PMC10681739
